# Bioassay records from PubChem.
# Shown are actives, neighbours in structure and some others; about 3.5% of the full set was active somewhere.
# MITF inh = MITF inhibitors, primary screen, biochemical, AlphaScreen, human. Microphthalmia-associated transcription factor (Homo sapiens), O75030. AlphaScreen MITF homodimerization, bead proximity signal. inhibition, % at 2.6 µM. actives 0.91% (n = 650,000); in the data active = inhibition above about 50%
# FBW7 activator = FBW7 E3 ligase activators, primary screen, biochemical, AlphaScreen, human; normalized activity (activation), % at 26.1 µM; actives 0.13% (n = 650,000); AlphaScreen FBW7–phospho-cyclin E peptide binding, activator screen; in the data active = normalized activity above about 1.9%;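 also: purified mutant Fbw7 with reduced substrate affinity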
# Target sequence (Q969H0 whole entry, looked up): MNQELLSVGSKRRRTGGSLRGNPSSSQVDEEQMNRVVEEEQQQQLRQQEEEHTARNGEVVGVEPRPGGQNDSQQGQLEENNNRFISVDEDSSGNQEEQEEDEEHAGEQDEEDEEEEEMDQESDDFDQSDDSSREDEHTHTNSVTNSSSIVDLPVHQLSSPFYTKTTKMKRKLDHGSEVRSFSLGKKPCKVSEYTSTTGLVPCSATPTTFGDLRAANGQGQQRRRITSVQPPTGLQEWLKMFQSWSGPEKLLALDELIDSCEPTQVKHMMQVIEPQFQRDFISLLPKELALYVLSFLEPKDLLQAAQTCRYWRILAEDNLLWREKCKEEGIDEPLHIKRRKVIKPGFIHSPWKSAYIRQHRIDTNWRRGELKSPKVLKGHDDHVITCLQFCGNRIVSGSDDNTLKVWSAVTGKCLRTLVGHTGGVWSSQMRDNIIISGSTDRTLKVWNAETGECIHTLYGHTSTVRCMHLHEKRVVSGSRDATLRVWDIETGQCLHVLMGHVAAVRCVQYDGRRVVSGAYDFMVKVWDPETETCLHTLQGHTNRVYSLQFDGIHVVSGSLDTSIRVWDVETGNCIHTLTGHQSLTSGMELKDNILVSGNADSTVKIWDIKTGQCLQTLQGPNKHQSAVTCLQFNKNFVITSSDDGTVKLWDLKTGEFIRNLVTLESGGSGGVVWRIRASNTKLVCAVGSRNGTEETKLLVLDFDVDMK
# GPR151 ag = activators of human GPR151, primary screen, cell-based, PathHunter beta-arrestin, luminescence. PathHunter beta-arrestin GPR151 cells. G-protein coupled receptor 151 (Homo sapiens), Q8TDV0. actives 1% (n = 650,000). activation, % at 11.2 µM; in the data active = activation above about 4.9%
# TEAD-YAP inh = TEAD-YAP interaction inhibition, primary screen, TEAD-YAP interaction inhibitor project, luminescence, HEK-TIYL cells; TEAD-Gal4/YAP UAS-luciferase luminescence; inhibition, % at 9.12 µM; actives 1.4% (n = 640,000); AID 1259422, 2018; in the data active = inhibition above about 32%
# GPR151 conf act = GPR151 activators, triplicate retest, confirmation, cell-based, PathHunter beta-arrestin, luminescence | 6,700 tested, under 10 active | activation, % at 11.2 µM | GPR151 PathHunter beta-arrestin cells, 90 min; % of EA-reagent control over plate median | shares compounds with GPR151 ag;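 active = mean percent activation across replicates above the confirmation screen cutoff of 4.91%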
# GPR119 ag = GPR119 activators in beta-arrestin cells, counter-screen for GPR151 activator project, cell-based, PathHunter beta-arrestin, luminescence, triplicate. shares compounds with GPR151 ag. 90 min; 0 = compound-well median, 100 = enzyme-acceptor control. activation, % at 11.2 µM. actives 0.3% (n = 6,700);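 active = mean percent activation in the counterscreen above 29.09%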;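 also: counterscreen on off-target GPR119 to flag nonselective hits from the GPR151 activator screen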
# Numbers stand for hits; . = inactive; / = not tested or not shown.
SMILES,MITF inh,FBW7 activator,GPR151 ag,TEAD-YAP inh,GPR151 conf act,GPR119 ag
O=C(Nc1cccc(O)c1)c1cc(-c2cccnc2)on1,.,.,.,.,/,/
Cc1nc2ccc3nc(NC(=O)c4cccc([N+](=O)[O-])c4)sc3c2s1,.,.,.,.,/,/
CCC(OC(=O)c1ccc([N+](=O)[O-])cc1)C(=O)c1ccccc1 (stereo unspecified),.,.,.,.,/,/
CC(C)CC(=O)NC(c1ccc2c(c1)OCO2)c1c(O)ccc2ccccc12 (stereo unspecified),.,.,5.2,.,.,.
Cc1ccc(S(=O)(=O)N2CCCCC2CCNC(=O)C(=O)NC2CCCC2)cc1 (stereo unspecified),.,.,.,.,/,/
COCCNC(=O)c1c[nH]c2ccc(S(=O)(=O)N3CCC(C)CC3)cc2c1=O,.,.,.,.,/,/
COc1ccc(S(=O)(=O)N2CCCCC2C(=O)O)cc1OC (stereo unspecified),.,.,.,.,/,/
COc1ccc(C(=O)NCCc2c(C)[nH]c3c(C)ccc(F)c23)cc1OC,.,.,.,.,/,/
COC(=O)c1[nH]ncc1Br,.,.,6.1,.,.,.
O=C(c1cccc2ccccc12)N1CCN2C(=O)[C@@H]3CSCN3C(=O)[C@H]2C1,.,.,.,.,/,/
OCCOc1ccc(CN2CCN(Cc3ccc(F)c(F)c3)C(CCO)C2)cc1 (stereo unspecified),.,.,6.8,.,.,.
Cc1ccc2cc3c(nc2c1)OCC(=O)N(Cc1ccco1)C3,.,.,.,.,/,/
O=C(Nc1ccc(-c2ccccc2)cc1)c1ccc(F)cc1,.,.,.,.,/,/
CC1Oc2ccccc2C=C1C1/C(=C(\O)c2ccccc2)C(=O)C(=O)N1CCCN(C)C (stereo unspecified),.,.,12.3,.,.,.
CCOC(=O)C1=C(C)N=c2s/c(=C\c3cccc(O)c3)c(=O)n2C1c1cccc(OC)c1 (stereo unspecified),.,.,.,.,/,/
CCOc1ccccc1-c1nnc(SCC(=O)NCc2ccccc2)o1,.,.,6.9,.,.,.
O=C(O)COc1ccc(C2C3=C(CCCC3=O)OC3=C2C(=O)CCC3)cc1,.,.,6.2,.,.,.
Nc1ccc(-n2ncnc2-c2cccc(-n3ncc4cc(Nc5ccccc5F)ccc43)c2)cc1,.,.,.,.,/,/
COc1cccc(C(=O)OCc2cccc([N+](=O)[O-])c2)c1,.,.,6.9,.,.,.
COc1ccc(-c2oc3ncn4nc(-c5cccc6ccccc56)nc4c3c2-c2ccc(OC)cc2)cc1,.,.,5.3,.,.,.
O=C(Nc1nncs1)c1cccc(I)c1,.,.,5.4,.,.,.
CC1(C)CC(=O)c2c(oc3c(Cl)cc(NS(=O)(=O)c4ccc5ccccc5c4)cc23)C1,.,.,10,.,.,.
CCc1ccc(-c2nc(=S)[nH][nH]2)cc1,.,.,7.6,.,.,.
O=c1c(=NNc2ccccc2)c(=O)c2ccccc12,.,.,.,.,/,/
Cc1ccsc1CCNc1c(-c2ccccc2)c(=O)c1=O,.,.,5.2,.,.,.
SMILES,MITF inh,FBW7 activator,GPR151 ag,TEAD-YAP inh,GPR151 conf act,GPR119 ag
O=C(Nn1c(-c2ccc(F)cc2)nc2ccccc2c1=O)c1cncc(Br)c1,.,.,5.5,.,.,.
CN(C)S(=O)(=O)c1ccc(C(=O)OCc2nc3ccccc3s2)cc1,.,.,6.9,.,.,.
COc1ccc(Cl)cc1NC(=O)c1ccc(C)o1,.,.,.,.,/,/
COc1ccc(CNC(=O)C/C(C)=N/NC(=O)c2cc(Cl)ccc2O)cc1,.,.,.,.,/,/
CCOC(=O)N1CCN(c2cc(-c3cccnc3)nc(-c3ccncc3)n2)CC1,.,.,.,.,/,/
Cc1ccc(Nc2ncnc3sc4c(c23)CCCC4)cc1,.,.,20,.,.,.
Cc1ccc2c(CSc3n[nH]c(N)n3)cc(=O)oc2c1C,.,.,11,.,.,.
CCOC(=O)C1=C(C)NC2=C(C(=O)C(C(=O)OCC)C(c3ccccc3OC)C2)C1c1ccc(OCc2ccccc2)c(OC)c1 (stereo unspecified),.,.,8.7,.,.,.
C=CCc1ccccc1OCCOc1ccc([N+](=O)[O-])cc1/C=N/NC(N)=O,.,.,6.2,.,.,.
Cc1ccc(C2=C/C(=C/c3ccccn3)C(=O)O2)c(C)c1,.,.,5.3,.,.,.
O=C1c2ccccc2C(=O)N1OS(=O)(=O)c1ccc(Cl)cc1,.,.,17,.,.,.
O=c1c2ccccc2nc(SCc2c(F)cccc2Cl)n1C1CC1,.,.,5.1,.,.,.
COc1ccc(S(=O)(=O)N(CC(=O)O)c2ccc(Cl)cc2)cc1,.,.,5.6,.,.,.
COc1ccc(/C=N\n2cnnc2)cc1,.,.,.,.,/,/
CC1=CC(=C2C(=O)NC(=S)NC2=O)C=C(C(F)(F)F)N1CCN(C)C,.,.,.,.,/,/
Cc1nn(C)c(C)c1-c1nc(NCCCN2CCCC2=O)c2ncn(-c3ccccc3)c2n1,.,.,.,.,/,/
CC(C)[C@H]1CN(Cc2ccco2)CCN1Cc1nnnn1Cc1ccc(F)cc1,.,.,.,.,/,/
CCOc1cc(CN2CCN(Cc3cccc(F)c3)CC2)ccc1OC,.,.,.,.,/,/
CCOc1cc(CN2CCN(Cc3ccccc3OC)CC2)ccc1OC,.,.,.,.,/,/
Cc1cc(C(=O)N/N=C\c2ccc(Cl)cc2Cl)c(C)o1,.,.,.,.,/,/
COc1ccc(C(=O)N/N=C/c2ccco2)cc1,.,.,6.9,.,.,.
O=C(Cn1ncc2ccccc21)Nc1ccccc1Br,.,.,.,.,/,/
O=C(COc1ccccc1)Nc1ccc(N2CCOCC2)c(Cl)c1,.,.,.,.,/,/
Cc1cc(CC(=N)N)c(C)cc1CC(=N)N,.,.,5.4,.,.,.
COc1cc(Nc2ncnc3c2nc(Nc2cccc(N(C)C)c2)n3C(C)C)cc(OC)c1OC,.,.,.,.,/,/
